{"source": "paper PMC8159961", "about": "“Exploring protein hotspots by optimized fragment pharmacophores” (Nature Communications, 2021)"}
{"biological_target": "thrombin (human, UniProt P00734)", "test": "primary screen, binary call; higher = more effect of the substance", "design": "screenings were carried out in duplicate in one independent experiment", "conditions": "200 µM; call rule not given here", "procedure": "Protease inhibitory assays were performed in transparent microtiter plates in a final volume of 200 µL with the use of chromogenic substrates. The reaction rates in the absence and in the presence of the inhibitor were measured; screenings were carried out in duplicate in one independent experiment and Ki values were determined in triplicate in two independent experiments."}
{"compound": "Oc1nnc(-c2ccccc2)o1", "Thrombin": "0 (inactive)"}
{"compound": "CC1C(=O)NC(=O)N1c1ccc(Cl)cc1", "note": "(stereo not shown)", "Thrombin": "0 (inactive)"}
{"compound": "N[C@H]1c2ccccc2C[C@H]1CO", "Thrombin": "0 (inactive)"}
{"compound": "O=C1CSC(Nc2ccc(F)cc2)=N1", "Thrombin": "0 (inactive)"}
{"compound": "O=C(O)C1CCN(c2ncccn2)CC1", "Thrombin": "1 (active)"}
{"compound": "Cc1nccn1Cc1cccc(C#N)c1", "Thrombin": "0 (inactive)"}
{"compound": "Nc1ccc(-c2ccccc2)cc1C(=O)O", "Thrombin": "0 (inactive)"}
{"compound": "Cc1ccc(-c2ccc(O)cc2)cc1", "Thrombin": "0 (inactive)"}
{"compound": "Cn1c(CO)nc2ccccc21", "Thrombin": "0 (inactive)"}
{"compound": "O=c1[nH]c2c(s1)CCC2", "Thrombin": "0 (inactive)"}
{"compound": "Cc1ccc(C)n1Cc1ccccc1Cl", "Thrombin": "0 (inactive)"}
{"compound": "Nc1ccc(SC(F)F)cc1", "Thrombin": "0 (inactive)"}
{"compound": "Oc1cnc(-c2ccccc2)nc1", "Thrombin": "0 (inactive)"}
{"compound": "COc1ccc(CN2CCNCC2)cc1F", "Thrombin": "0 (inactive)"}
{"compound": "NC1CCc2ccccc21", "note": "(stereo not shown)", "Thrombin": "0 (inactive)"}
{"compound": "CS(=O)(=O)c1ccc(N2CCNCC2)cc1", "Thrombin": "0 (inactive)"}
{"compound": "CN(C)c1cc(CN)ccn1", "Thrombin": "0 (inactive)"}
{"compound": "CCc1ccc(NC2=NCCCS2)cc1", "Thrombin": "0 (inactive)"}
{"compound": "Fc1ccc(CC2CCCNC2)cc1", "note": "(stereo not shown)", "Thrombin": "0 (inactive)"}
{"compound": "c1ccc(-c2ccncc2)cc1", "Thrombin": "0 (inactive)"}
{"compound": "Cc1cc(N)no1", "Thrombin": "0 (inactive)"}
{"compound": "CC1(C)OC(=O)c2cc(Br)c(O)cc2O1", "Thrombin": "0 (inactive)"}
{"compound": "COc1cccc(NC2=NCCCCC2)c1", "Thrombin": "0 (inactive)"}
{"compound": "Cc1cnc(C(F)(F)F)cn1", "Thrombin": "0 (inactive)"}
{"compound": "c1ccc2oc(C3CCCNC3)nc2c1", "note": "(stereo not shown)", "Thrombin": "0 (inactive)"}
{"compound": "Cc1ccc(CCNc2ccccc2)cn1", "Thrombin": "0 (inactive)"}
{"compound": "Cn1nc(C(F)(F)F)cc1O", "Thrombin": "0 (inactive)"}
{"compound": "Oc1ccc(-n2cncn2)cc1", "Thrombin": "0 (inactive)"}
{"compound": "O=c1[nH]ncc2c1oc1ccccc12", "Thrombin": "0 (inactive)"}
{"compound": "O=C(O)CC1CCC(=O)N1", "note": "(stereo not shown)", "Thrombin": "0 (inactive)"}
{"compound": "c1cnc2c(c1)NCCC2", "Thrombin": "0 (inactive)"}
{"compound": "N#Cc1ccc(C(=O)N2CCOCC2)cc1", "Thrombin": "0 (inactive)"}
{"compound": "Fc1ccc2c(C3CCNCC3)c[nH]c2c1", "Thrombin": "0 (inactive)"}
{"compound": "COc1ccccc1N1CCNCC1", "Thrombin": "0 (inactive)"}
{"compound": "Brc1ccc(-c2ccon2)cc1", "Thrombin": "0 (inactive)"}
{"compound": "N#CCCN1CCc2ccccc21", "Thrombin": "0 (inactive)"}
{"compound": "O=C(O)c1cccc(Nc2ncccn2)c1", "Thrombin": "0 (inactive)"}
{"compound": "CC(=O)c1ccc2c(c1)CNCC2", "Thrombin": "0 (inactive)"}
{"compound": "O=C1NC(=O)/C(=C\\c2cccs2)N1", "Thrombin": "0 (inactive)"}
{"compound": "O=C1NC(=O)C2(CCc3ccccc32)N1", "note": "(stereo not shown)", "Thrombin": "0 (inactive)"}
